Experimental data: PubChem BioAssay (EPA / NIEHS)
Activity calls are given as the source filed them. How the source made its calls: active means hit-call score of the fitted dose curve at least 0.9, where 1 is the maximum; inactive means score below 0.9.

Assays:
[1] = read-out: TIMP metallopeptidase inhibitor 2 (TIMP2), TIMP2 (gene 7077); experiment: BSK_KF3CT_TIMP2: BioMAP Diversity Plus: KF3CT Assay for TIMP metallopeptidase inhibitor 2 (TIMP2) Biomarker Activity (AID 2283071); settings: primary human keratinocytes with fibroblasts; actives raise or lower the signal
Procedure, shortened: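 Human primary keratinocyte/foreskin fibroblast co-culture dosed with chemical and sampled at 24 h. TIMP-2 levels quantified by ELISA; bidirectional fitting against DMSO negative control as baseline.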

[2] = read-out: Transforming growth factor beta 1 (TGFb1), TGFB1 (gene 7040); experiment: BSK_KF3CT_TGFb1: BioMAP Diversity Plus: KF3CT Assay for Transforming growth factor beta 1 (TGFb1) Biomarker Activity (AID 2283072); settings: primary human keratinocytes with fibroblasts; actives raise or lower the signal
Procedure, shortened: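 Human keratinocyte plus foreskin fibroblast primary co-culture, dosed with chemical for 24 h. TGF-b1 quantified by ELISA. Activity fitted bidirectionally against DMSO negative control as baseline.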

[3] = read-out: C-C motif chemokine 2 (Homo sapiens) (UniProt P13500); experiment: BSK_KF3CT_MCP1: BioMAP Diversity Plus: KF3CT Assay for Monocyte Chemoattractant Protein 1 (MCP1/CCL2) Biomarker Activity (AID 2283073); settings: primary human keratinocytes with fibroblasts; actives raise or lower the signal
Procedure, shortened: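 KF3CT skin co-culture (keratinocytes/foreskin fibroblasts), 24 h post-dose; MCP-1 by ELISA; gain/loss of signal fit bidirectionally vs DMSO baseline.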

[4] = read-out: Matrix Metallopeptidase 9 (MMP9), MMP9 (gene 4318); experiment: BSK_KF3CT_MMP9: BioMAP Diversity Plus: KF3CT Assay for Matrix Metallopeptidase 9 (MMP9) Biomarker Activity (AID 2283074); settings: primary human keratinocytes with fibroblasts; actives raise or lower the signal;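 on AC50: MMP9 protein level quantified by ELISA in the co-culture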
Procedure, shortened: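 Human keratinocyte/foreskin fibroblast co-culture; compound added; 24 h; MMP-9 by ELISA; bidirectional fit vs DMSO baseline.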

[5] = read-out: CD40, CD40 (gene 958); experiment: BSK_LPS_CD40: BioMAP Diversity Plus: LPS Assay for CD40 Biomarker Activity (AID 2283076); settings: primary human HUVEC with PBMC; actives raise or lower the signal
Procedure, shortened: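 ELISA readout of CD40 in HUVEC/PBMC co-culture (BSK_LPS system), 24 h post-dosing; bidirectional curve fit, DMSO baseline; parallel SRB total-protein staining for cytotoxicity.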

[6] = read-out: E-selectin (Homo sapiens) (UniProt P16581); experiment: BSK_LPS_Eselectin: BioMAP Diversity Plus: LPS Assay for Eselectin Biomarker Activity (AID 2283077); settings: primary human HUVEC with PBMC; actives raise or lower the signal
Procedure, shortened: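 ELISA readout of E-selectin, 24 h post-dose, HUVEC + PBMC co-culture (LPS system). Gain or loss of signal vs DMSO baseline, bidirectional fit.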

[7] = read-out: Interleukin-8 (IL8), CXCL8 (gene 3576); experiment: BSK_LPS_IL8: BioMAP Diversity Plus: LPS Assay for Interleukin-8 (IL8) Biomarker Activity (AID 2283078); settings: primary human HUVEC with PBMC; actives raise or lower the signal
Procedure, shortened: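 HUVEC + PBMC co-culture, LPS-activated; test chemicals dosed, IL-8 read by ELISA at 24 h. Bidirectional curve fit vs DMSO baseline (gain or loss of signal).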

[8] = BSK_LPS_SRB: Viability Assessment in the BioMAP Diversity Plus: LPS Assay (AID 2283079); settings: primary human HUVEC with PBMC;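 further: total protein by sulforhodamine B absorbance as a cytotoxicity measure; measured one day after compound addition; fitted in both directions against DMSO so loss or gain of signal counts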
Procedure, shortened: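 HUVEC + PBMC co-culture, LPS-stimulated; compound 24 h. 10% TCA fix, 0.1% SRB stain, A560. Bidirectional fit vs DMSO.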

[9] = read-out: Interleukin-1 alpha (IL1a), IL1A (gene 3552); experiment: BSK_LPS_IL1a: BioMAP Diversity Plus: LPS Assay for Interleukin-1 alpha (IL1a) Biomarker Activity (AID 2283080); settings: primary human HUVEC with PBMC; actives raise or lower the signal
Procedure, shortened: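 HUVEC/PBMC co-culture, LPS system; 24 h after dosing; IL-1a by ELISA; gain or loss of signal fitted bidirectionally vs DMSO baseline.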

[10] = read-out: Monocyte Chemoattractant Protein-1 (MCP1), CCL2 (gene 6347); experiment: BSK_LPS_MCP1: BioMAP Diversity Plus: LPS Assay for Monocyte Chemoattractant Protein-1 (MCP1) Biomarker Activity (AID 2283081); settings: primary human HUVEC with PBMC; actives raise or lower the signal;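 on AC50: secreted MCP-1 protein quantified by ELISA in culture supernatant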
Procedure, shortened: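 ELISA read-out of MCP-1 after 24 h chemical dosing of a human umbilical vein endothelial cell/peripheral blood mononuclear cell co-culture stimulated with LPS. Gain or loss of signal fitted relative to DMSO controls.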

[11] = BSK_LPS_PGE2: BioMAP Diversity Plus: LPS Assay for Prostaglandin E2 (PGE2) Biomarker Activity (AID 2283082); settings: primary human HUVEC with PBMC; actives raise or lower the signal;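 on AC50: secreted prostaglandin E2 measured by ELISA in LPS-stimulated co-culture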
Procedure, shortened: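 HUVEC plus PBMC co-culture stimulated with LPS; secreted PGE2 quantified by ELISA 24 h after chemical dosing. Activity fitted bidirectionally against DMSO as negative control and baseline; parallel SRB total-protein staining served as cytotoxicity check.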

[12] = read-out: Macrophage colony-stimulating factor (MCSF), CSF1 (gene 1435); experiment: BSK_LPS_MCSF: BioMAP Diversity Plus: LPS Assay for Macrophage colony-stimulating factor (MCSF) Biomarker Activity (AID 2283083); settings: primary human HUVEC with PBMC; actives raise or lower the signal
Procedure, shortened: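 HUVEC + PBMC co-culture (human primary), 24 h post-dose; M-CSF by ELISA; gain/loss of signal fitted bidirectionally vs DMSO baseline.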

[13] = read-out: Tissue Factor, F3 (gene 2152); experiment: BSK_LPS_TissueFactor: BioMAP Diversity Plus: LPS Assay for Tissue Factor Biomarker Activity (AID 2283084); settings: primary human HUVEC with PBMC; actives raise or lower the signal
Procedure, shortened: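 HUVEC/PBMC co-culture, LPS-activated; CD142 ELISA read 24 h post-dose; bidirectional curve fit vs DMSO negative control.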

[14] = read-out: Tumor necrosis factor (Homo sapiens) (UniProt P01375); experiment: BSK_LPS_TNFa: BioMAP Diversity Plus: LPS Assay for Tumour Necrosis Factor alpha (TNFa) Biomarker Activity (AID 2283085); settings: primary human HUVEC with PBMC; actives raise or lower the signal
Procedure, shortened: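 Human umbilical vein endothelial cells co-cultured with PBMC were exposed to test chemical and TNFa measured by ELISA 24 h after dosing. Bidirectional curve fitting was done relative to DMSO as negative control and baseline.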

[15] = read-out: CD38, CD38 (gene 952); experiment: BSK_SAg_CD38: BioMAP Diversity Plus: SAg Assay for CD38 Biomarker Activity (AID 2283087); settings: primary human HUVEC with PBMC; actives raise or lower the signal
Procedure, shortened: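 Fluorescence ELISA of cell-surface CD38 served as the read-out, with either increase or decrease fitted against DMSO controls. Cells were a human umbilical vein endothelium plus PBMC co-culture under SEB/TSST-1 stimulation, measured 24 h after dosing.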

[16] = read-out: CD40, CD40 (gene 958); experiment: BSK_SAg_CD40: BioMAP Diversity Plus: SAg Assay for CD40 Biomarker Activity (AID 2283088); settings: primary human HUVEC with PBMC; actives raise or lower the signal
Procedure, shortened: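 HUVEC/PBMC co-culture, 24 h post-dose; CD40 by ELISA, fluorescence intensity; bidirectional fit vs DMSO negative control.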

[17] = read-out: CD69, CD69 (gene 969); experiment: BSK_SAg_CD69: BioMAP Diversity Plus: SAg Assay for CD69 Biomarker Activity (AID 2283089); settings: primary human HUVEC with PBMC; actives raise or lower the signal;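 on AC50: cell surface CD69 protein quantified by ELISA with fluorescence detection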
Procedure, shortened: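 ELISA, fluorescence read-out: CD69 on human umbilical vein endothelial cell + PBMC co-culture, 24 h post-dosing. Gain or loss of signal fitted bidirectionally against DMSO baseline.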

[18] = read-out: Monocyte Chemoattractant Protein-1 (MCP1), CCL2 (gene 6347); experiment: BSK_SAg_MCP1: BioMAP Diversity Plus: SAg Assay for Monocyte Chemoattractant Protein-1 (MCP1) Biomarker Activity (AID 2283090); settings: primary human HUVEC with PBMC; actives raise or lower the signal
Procedure, shortened: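 MCP-1 levels in the endothelial–PBMC SAg co-culture were quantified by ELISA at 24 h post-dosing; both increases and decreases versus DMSO scored. Cytotoxicity monitored by SRB total protein in parallel cultures.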

[19] = read-out: Vascular cell adhesion molecule 1 (VCAM1), VCAM1 (gene 7412); experiment: BSK_LPS_VCAM1: BioMAP Diversity Plus: LPS Assay for Vascular cell adhesion molecule 1 (VCAM1) Biomarker Activity (AID 2283086); settings: primary human HUVEC with PBMC; actives raise or lower the signal
Procedure, shortened: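 Human umbilical vein endothelial cells co-cultured with peripheral blood mononuclear cells under LPS stimulation were exposed to test chemical for 24 h. VCAM-1 levels were then measured by ELISA, with bidirectional curve fitting relative to DMSO as negative control and baseline.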

Sequence of E-selectin (Homo sapiens) (P16581 whole entry, looked up): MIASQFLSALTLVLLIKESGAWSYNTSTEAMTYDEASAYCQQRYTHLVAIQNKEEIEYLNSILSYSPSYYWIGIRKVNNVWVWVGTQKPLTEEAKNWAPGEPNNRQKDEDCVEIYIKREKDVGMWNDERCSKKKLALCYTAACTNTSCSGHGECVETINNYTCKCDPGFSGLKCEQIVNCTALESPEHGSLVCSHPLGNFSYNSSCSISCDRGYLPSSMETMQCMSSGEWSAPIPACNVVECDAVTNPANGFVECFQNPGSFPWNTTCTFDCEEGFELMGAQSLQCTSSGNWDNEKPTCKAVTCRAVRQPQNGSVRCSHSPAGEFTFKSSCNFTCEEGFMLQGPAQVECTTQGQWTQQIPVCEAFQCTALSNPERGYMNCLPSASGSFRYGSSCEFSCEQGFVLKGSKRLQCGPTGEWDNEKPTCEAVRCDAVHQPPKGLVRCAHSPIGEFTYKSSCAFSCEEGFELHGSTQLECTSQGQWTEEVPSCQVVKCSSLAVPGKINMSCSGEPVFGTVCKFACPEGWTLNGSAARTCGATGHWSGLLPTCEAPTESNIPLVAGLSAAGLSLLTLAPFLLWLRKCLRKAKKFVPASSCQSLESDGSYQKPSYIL
Sequence of Tumor necrosis factor (Homo sapiens) (P01375 whole entry, looked up): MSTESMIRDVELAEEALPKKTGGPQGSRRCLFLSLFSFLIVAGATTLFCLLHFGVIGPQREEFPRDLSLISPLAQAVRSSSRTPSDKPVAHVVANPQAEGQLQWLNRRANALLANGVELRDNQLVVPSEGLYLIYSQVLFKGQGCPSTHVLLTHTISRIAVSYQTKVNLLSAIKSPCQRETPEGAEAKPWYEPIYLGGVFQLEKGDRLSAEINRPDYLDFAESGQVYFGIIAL

CC[C@H](C)[C@H]1O[C@]2(C=C[C@@H]1C)C[C@@H]1C[C@@H](C/C=C(\C)[C@@H](O[C@H]3C[C@H](OC)[C@@H](O[C@H]4C[C@H](OC)[C@@H](NC)[C@H](C)O4)[C@H](C)O3)[C@@H](C)/C=C/C=C3\CO[C@@H]4[C@H](O)C(C)=C[C@@H](C(=O)O1)[C@]34O)O2
AC50 [1]: 8.99 µM (active) | AC50 [2]: 10.8 µM (active) | AC50 [3]: 7.96 µM (active) | AC50 [4]: 6.21 µM (active) | AC50 [5]: 1.86 µM (active) | AC50 [6]: 5.98 µM (active) | AC50 [7]: 5.57 µM (active) | AC50 [8]: 5.52 µM (active) | AC50 [9]: 3.68 µM (active) | AC50 [10]: 5.49 µM (active) | outcome [11]: inactive | AC50 [12]: 4.33 µM (active) | AC50 [13]: 9.74 µM (active) | AC50 [14]: 4.56 µM (active) | AC50 [15]: 3.25 µM (active) | AC50 [16]: 3.34 µM (active) | AC50 [17]: 4.17 µM (active) | AC50 [18]: 3.38 µM (active)

COP(=O)(OC)C(O)C(Cl)(Cl)Cl (stereo unspecified)
outcome [1]: inactive | outcome [2]: inactive | outcome [3]: inactive | outcome [4]: inactive | outcome [5]: inactive | outcome [6]: inactive | outcome [8]: inactive | outcome [9]: inactive | outcome [10]: inactive | outcome [12]: inactive | outcome [13]: inactive | outcome [14]: inactive | outcome [15]: inactive | outcome [16]: inactive | outcome [17]: inactive | outcome [18]: inactive

CCOP(=S)(OCC)Oc1ccc([N+](=O)[O-])cc1
outcome [1]: inactive | outcome [2]: inactive | outcome [3]: inactive | outcome [4]: inactive | AC50 [5]: 16.7 µM (active) | outcome [6]: inactive | outcome [7]: inactive | outcome [8]: inactive | outcome [9]: inactive | AC50 [11]: 20 µM (active) | AC50 [12]: 20 µM (active) | outcome [13]: inactive | outcome [14]: inactive | AC50 [15]: 20 µM (active) | outcome [16]: inactive | AC50 [17]: 32.4 µM (active) | outcome [18]: inactive

CN(C)C(=O)Nc1cccc(C(F)(F)F)c1
outcome [1]: inactive | outcome [2]: inactive | outcome [3]: inactive | outcome [4]: inactive | outcome [5]: inactive | outcome [6]: inactive | outcome [7]: inactive | outcome [8]: inactive | outcome [9]: inactive | outcome [10]: inactive | outcome [11]: inactive | outcome [12]: inactive | outcome [13]: inactive | outcome [14]: inactive | outcome [15]: inactive | outcome [16]: inactive | outcome [17]: inactive | outcome [18]: inactive

C=C(C)[C@H]1Cc2c(ccc3c2O[C@@H]2COc4cc(OC)c(OC)cc4[C@@H]2C3=O)O1
outcome [1]: inactive | outcome [2]: inactive | outcome [3]: inactive | AC50 [4]: 16.7 µM (active) | AC50 [5]: 6.01 µM (active) | AC50 [6]: 20 µM (active) | outcome [7]: inactive | AC50 [8]: 10.9 µM (active) | AC50 [10]: 26.8 µM (active) | AC50 [11]: 0.702 µM (active) | AC50 [12]: 13.4 µM (active) | AC50 [13]: 8.75 µM (active) | outcome [14]: inactive | AC50 [19]: 5.99 µM (active) | AC50 [15]: 5.59 µM (active) | AC50 [16]: 7.75 µM (active) | AC50 [17]: 3.97 µM (active) | AC50 [18]: 16.7 µM (active)

CNC(=O)ON=C(C)SC
outcome [1]: inactive | outcome [2]: inactive | outcome [3]: inactive | outcome [4]: inactive | outcome [5]: inactive | outcome [6]: inactive | outcome [7]: inactive | outcome [8]: inactive | outcome [9]: inactive | outcome [10]: inactive | AC50 [11]: 0.564 µM (active) | outcome [12]: inactive | outcome [13]: inactive | outcome [14]: inactive | outcome [19]: inactive | outcome [15]: inactive | outcome [16]: inactive | outcome [17]: inactive | outcome [18]: inactive
